Myeloid diff MLP = myeloid differentiation induction; ER-HoxA9 myeloid progenitors, lysozyme-GFP differentiation, flow cytometry; calls only at 10 µM; hit rate 1% among 360,000; AID 624256;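 active = normalized GFP-positive differentiation at or above the plate's own cutoff, the solvent-only control mean plus 3 SD; inconclusive = no clear call, values can overlap the other calls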;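 note: cells exposed to compound for four days before flow analysis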
TPT1 inh = blocks Candida albicans tRNA 2'-phosphotransferase | hit rate 0.81% among 300,000 | inhibition, % at 5 µM | recombinant caTPT1, FP RNA substrate dephosphorylation;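 active = inhibition above the mean of all tested compounds plus 3 SD, set per screening campaign, cut at about 24% in these data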;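 note: plate controls were DMSO alone for no effect and ferristatin control at 100 nM for full effect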
IDE act = boosts human insulin-degrading enzyme activity in HEK cells; P14735; FAbeta-B cleavage, fluorescence polarization; 0% vehicle, 100% cell-free pure enzyme wells; activation, % at 5.96 µM; hit rate 0.073% among 340,000;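 active = activation above the mean of all tested compounds plus 3 SD, set per screening campaign, cut at about 17% in these data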
Target sequence (P14735 whole entry, looked up): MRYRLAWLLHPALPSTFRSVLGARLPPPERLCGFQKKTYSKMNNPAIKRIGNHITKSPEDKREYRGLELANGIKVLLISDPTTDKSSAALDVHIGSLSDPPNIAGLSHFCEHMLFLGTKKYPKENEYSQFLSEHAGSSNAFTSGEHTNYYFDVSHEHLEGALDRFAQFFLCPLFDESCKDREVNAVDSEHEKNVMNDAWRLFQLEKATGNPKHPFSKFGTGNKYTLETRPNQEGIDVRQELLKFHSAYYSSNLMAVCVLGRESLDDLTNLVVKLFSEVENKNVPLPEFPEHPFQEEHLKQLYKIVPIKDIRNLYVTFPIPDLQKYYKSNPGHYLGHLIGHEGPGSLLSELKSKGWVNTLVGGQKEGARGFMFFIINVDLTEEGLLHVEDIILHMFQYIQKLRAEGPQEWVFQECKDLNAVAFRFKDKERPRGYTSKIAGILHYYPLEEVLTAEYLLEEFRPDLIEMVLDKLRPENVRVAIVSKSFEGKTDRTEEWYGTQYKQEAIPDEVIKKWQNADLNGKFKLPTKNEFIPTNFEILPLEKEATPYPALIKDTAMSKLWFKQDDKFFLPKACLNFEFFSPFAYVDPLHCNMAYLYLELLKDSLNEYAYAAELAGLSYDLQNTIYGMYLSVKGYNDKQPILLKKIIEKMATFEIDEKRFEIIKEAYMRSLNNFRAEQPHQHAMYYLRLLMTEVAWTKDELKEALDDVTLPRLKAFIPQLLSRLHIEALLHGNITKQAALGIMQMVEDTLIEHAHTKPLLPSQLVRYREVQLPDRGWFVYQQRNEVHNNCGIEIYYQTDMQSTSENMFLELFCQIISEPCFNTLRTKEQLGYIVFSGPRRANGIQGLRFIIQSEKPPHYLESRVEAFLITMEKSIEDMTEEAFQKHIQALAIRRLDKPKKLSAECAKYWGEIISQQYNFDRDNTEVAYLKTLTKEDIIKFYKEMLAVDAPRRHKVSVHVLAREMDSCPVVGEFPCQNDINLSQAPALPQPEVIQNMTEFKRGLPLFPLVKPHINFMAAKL
CRFR2-BP antag = antagonists of CRF-binding protein/CRF-R2 receptor complex | HEK293 CRF-R2/CRF-BP, CRF-induced calcium fluorescence | inhibition, % at 11.8 µM | hit rate 0.59% among 350,000;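 active = inhibition of the ligand-induced calcium signal above about 50% at the single tested concentration, limit read from the data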
IDE cell inh = cellular human IDE inhibition; P14735; HEK cells, FAbetaB cleavage, fluorescence polarization; inhibition, % at 5.59 µM; hit rate 0.41% among 320,000; AID 434962;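 active = percent inhibition above the average of all tested compounds plus 3 SD, set per screening campaign, cut at about 16% in these data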;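 note: IDE supplied by intact live HEK cells; FP after avidin binding of uncleaved biotin substrate so inhibition keeps polarization high; 0% = DMSO wells and 100% = 60 µM reference IDE inhibitor Ii1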
CRFBP-R2 agonist = agonists of human CRF-binding protein/CRF-R2 receptor complex; HEK293 CRF-R2/CRF-BP, calcium dye fluorescence (FLIPR); percent of saturating CRF peptide response; activation, % at 13.2 µM; hit rate 0.46% among 350,000; AID 588473;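 active = activation of at least 50%, plus an integration ratio under a set limit after plate pattern correction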;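 note: plate controls were neutral control wells without compound for no effect and CRF at EC100 for full effect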
* marks the source's active call; other numbers are inactive results; i = inactive; ? = inconclusive; · = no result given; + = active, no number. Hits are enriched below; roughly 2.6% of the tested compounds scored in any of these assays.

SMILES | Myeloid diff MLP | TPT1 inh | IDE act | CRFR2-BP antag | IDE cell inh | CRFBP-R2 agonist
C[n+]1c2cc(N)ccc2cc2ccc(N)cc21 | ? | · | 39* | -209 | · | 225*
N#Cc1c(N)nc(Sc2ccc(Cl)cc2)c(C#N)c1-c1ccccc1Cl | + | 6 | -1 | -50 | 2 | 26
COc1ccccc1/C=C/c1nc(S(=O)(=O)c2ccccc2)c(N(C)C)o1 | i | -4 | 1 | 72* | 1 | -1
COc1cccc2c1C(=O)c1c(O)c3c(c(O)c1C2=O)C[C@@](O)(C(=O)CO)C[C@@H]3O[C@H]1C[C@H](N)[C@@H](O)[C@H](C)O1 | ? | -169 | -9 | -113 | 2 | 60*
O=C(Cc1ccc(Cl)cc1)N1CCN(c2ccccc2)CC1 | i | -3 | -2 | 6 | 3 | 0
COc1ccccc1N(CC(=O)N1CCCCC1C)S(=O)(=O)c1ccc(Cl)cc1 (centres undefined) | i | · | · | -11 | · | 55*
Cc1cc(OCC(=O)Nc2ccc(CN3CCOCC3)cc2)c2c(C)c(C)c(=O)oc2c1 | i | 0 | 4 | -3 | 2 | -1
Cn1nnnc1Sc1ncnc2scc(-c3cccc4c3sc3ccccc34)c12 | + | · | 3 | 3 | 4 | 2
CCCNC(=O)CN1C(=O)NC2(CCCc3cc(OC)ccc32)C1=O (centres undefined) | i | 4 | 2 | 8 | -2 | 0
COc1ccc2sc(-c3ccc(SC)cc3)c(/C=C/c3ccc(OC)c(OC)c3)c2c1 | i | · | 1 | 2 | 1 | 0
COc1ccc(CN2CCCC(C(=O)N(C)Cc3ccccc3)C2)cc1OC (centres undefined) | i | -2 | 3 | -3 | 3 | 2
CCOc1cc2[nH]c(=O)n(Cc3ccccc3)c(=O)c2cc1OCC | i | -2 | 2 | 71* | 5 | -1
Cc1cccc(N(C(=O)c2csnn2)C(C(=O)NC(C)(C)C)c2cccs2)c1 (centres undefined) | i | -2 | 1 | 8 | -1 | -1
Cc1ccc(S(=O)(=O)NCc2ccccc2)cc1C(=O)N1CCN(S(=O)(=O)c2ccccc2)CC1 | i | · | 2 | 7 | · | 1
O=C(CCc1nnc(Cc2c[nH]c3ccccc23)o1)NCCC1CCCCO1 (centres undefined) | + | · | · | 41 | · | -1
O=c1c2ccccc2n(Cc2ccc(Cl)cc2)c(=O)n1Cc1ccco1 | i | -2 | 2 | 11 | 4 | 1
CCC(=O)Nc1cc2c(cc1C(=O)c1ccccc1)OCCO2 | i | 0 | 3 | 26 | 3 | -3
CCCCn1c(NC(=O)c2ccccc2)c(C#N)c2nc3ccccc3nc21 | + | · | -4 | -45 | · | -1
Oc1cc(OCc2ccccc2)ccc1-c1[nH]ncc1-c1ccccc1 | i | 1 | 23* | 11 | 1 | -1
CCOc1ccccc1OCCCCCc1c(C)n[nH]c1C | + | 0 | -3 | 21 | 2 | -1
Cc1ccc(S(=O)(=O)CC(=O)c2cc(C)c(O)c(C)c2)cc1 | i | 2 | 0 | 15 | -5 | 0
COc1ccc(C2c3c(-c4ccccc4O)n[nH]c3C(=O)N2Cc2ccco2)cc1 (centres undefined) | i | -2 | 5 | 136* | 1 | -3
c1cc(-c2ccc3nncn3c2)ccc1CN1CCOCC1 | i | · | · | · | · | ·
O=C(CSCc1ccccc1)Nc1cc([N+](=O)[O-])ccc1F | i | -1 | -3 | 85* | 2 | -1
CC(=O)Nc1ccc(S(=O)(=O)NC2CC(=O)N(c3ccc(C)cc3)C2)cc1 (centres undefined) | i | -5 | 2 | 4 | -1 | -1
SMILES | Myeloid diff MLP | TPT1 inh | IDE act | CRFR2-BP antag | IDE cell inh | CRFBP-R2 agonist
O=[N+]([O-])c1ccc(N2CCN(c3ccccn3)CC2)c(Cl)c1 | i | -2 | 7 | -2 | -3 | 0
CCCCN1C(=O)C(=O)c2cc(Cl)ccc21 | i | · | 0 | 0 | 0 | -4
CCOC(=O)/C(C#N)=C1\CCCN1CC(N)=S | i | 1 | 1 | 13 | 1 | -2
COc1cccc(OC)c1C(=O)N1CCNCC1 | i | 1 | -3 | 2 | -2 | -1
O=C(NCCOC(=O)C1COc2ccccc2O1)c1cccnc1 (centres undefined) | i | -4 | 8 | -91 | 1 | 64*
COc1ccc(NC(=O)CN2C(=O)/C(=C3\SC(=S)N(CCC(=O)O)C3=O)c3ccccc32)cc1 | i | -2 | 1 | 5 | 4 | -1
CCOC(=O)N1CCN(C(=O)COc2ccc(S(=O)(=O)NCc3ccccc3)cc2)CC1 | + | 0 | 4 | 48 | 0 | -1
CCC(=O)N1Cc2cc(C(=O)Nc3nccs3)nc(-c3cccc(-c4ccccc4OC)c3)c2[C@@H]1CCO | i | · | · | · | · | ·
O=C(NC(=S)NCCc1ccccn1)c1ccco1 | i | 4 | -2 | 53* | -6 | 15
COc1cc(/C=C/c2ccccc2)cc(OC)c1 | i | · | 5 | -1 | · | 0
COCCn1c(=N)c(C(=O)NCc2ccco2)cc2c(=O)n3cc(C)ccc3nc21 | i | -8 | 3 | 84* | -5 | 11
Cc1cc(/C=N\NC(=O)CC(=O)NC2CCCCC2)c(C)n1-c1ccc(Cl)c(Cl)c1 | + | -2 | -2 | -26 | 1 | 1
COc1ccc(OCC(=O)Nc2ccc3nc(C)sc3c2)cc1 | i | -1 | 5 | 11 | 0 | -1
CC1Cc2ccccc2N1C(=O)CSc1nnc2c(n1)[nH]c1ccc(F)cc12 (centres undefined) | i | -4 | 2 | -11 | 0 | -1
CC(=O)NC(CCCN1C(=O)c2ccccc2C1=O)c1nnn(C)n1 (centres undefined) | i | -3 | 4 | 11 | -1 | -2
CCn1c(Cc2ccccc2)nnc1SCC(=O)c1cccc([N+](=O)[O-])c1 | i | 1 | 2 | -4 | 4 | -1
COC(=O)C1=C(C)N(Cc2ccccc2)C(=NCc2cccc(C(F)(F)F)c2)N[C@H]1c1cccc(C(F)(F)F)c1 | ? | · | 29* | -17 | 5 | -1
CCCCNC(=O)c1cn(CC)c2ccc(S(=O)(=O)N3CCCCCC3)cc2c1=O | i | 0 | -1 | 60* | -2 | 2
O=c1cc(-c2ccccc2F)oc2ccccc12 | i | -3 | 2 | 3 | 6 | -2
COc1ccc(C)cc1-n1c(C)cc(C=O)c1C | i | 0 | 3 | 8 | 7 | -3
CC(C)c1cc(N2CCC(=O)NC2=O)cc(C(=O)O)c1O | i | 3 | 0 | 52* | 2 | 0
CN(C)S(=O)(=O)c1cccc(NC(=O)CSc2cccc3cccnc23)c1 | i | -3 | -2 | -8 | 3 | -1
